Measurements taken from PubChem BioAssay AID2546 (National Center for Advancing Translational Sciences (NCATS), 2010).
The campaign covered roughly 310,000 compounds. About 11,000 (3.5%) were called active. Roughly 8% stayed inconclusive and do not appear here. Calls follow the shape of the dose curve; as a rule, active = well fitted inhibition curve with a large enough effect; inconclusive = small, poorly fitted or top-dose-only effect, or effect the other way; inactive = flat fitted curve, though single readings scatter. The entries come from a sample that favours actives as a whole. Entries that show only a call come without a potency.

Assay: VP16 counterscreen qHTS for inhibitors of ROR gamma transcriptional activity;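 also: Gal4-VP16 expression switched on by copper sulfate through the metallothionein promoter; nearly all actives have a fitted effect of over 50% in size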
Conditions: Drosophila S2 Gal4-VP16 UAS-luciferase, luminescence, 20 h; series mostly up to 53.6 µM
Potency is read from the fitted curve at half-maximal effect.

Row | Structure (SMILES) | Potency
1 | CC(C)(C)c1ccc(SCCc2ccncc2)cc1 | 17.8 µM (active)
2 | CN(c1cccc(NC(=O)c2ccc(CN3CCc4ccccc4C3)cc2)c1)S(C)(=O)=O | inactive
3 | O=C(Cc1cccc2ccccc12)NNC(=O)Nc1ccc(Cl)cc1 | inactive
4 | COc1cc2c(cc1OC)C(c1cccc([N+](=O)[O-])c1)=NCC2 | inactive
5 | O=C(c1ccc(Oc2ccc(Cl)cc2)c([N+](=O)[O-])c1)N1CCCC1 | inactive
6 | O=C(CN1C(=O)C2C3CCC(C3)C2C1=O)Oc1ccc2ccccc2c1 (stereo unspecified) | inactive
7 | C/C(=N\NC(=O)Cc1ccc(F)cc1)c1ccc(F)cc1 | inactive
8 | CCCc1ccc(OCC(O)CN2CCN(C(=O)OCC)CC2)cc1 (stereo unspecified) | inactive
9 | CS(=O)(=O)N1CCc2nc(-c3ccccc3)sc2C1 | inactive
10 | COc1ccc(/C=N/NC(=O)Nc2ccc3nsnc3c2)c(OC)c1 | inactive
11 | CCNC(=O)N1CCCC(C(=O)c2ccc(-c3ccccc3)cc2)C1 (stereo unspecified) | inactive
12 | COC(=O)c1cc(S(=O)(=O)Nc2ccc(C)c(F)c2)c[nH]1 | inactive
13 | COc1cccc(CNc2ncc(-c3ccccc3)n2C)c1 | inactive
14 | CCc1ccc(NC(=O)CN2CCC(C(=O)c3ccc(OC)cc3)CC2)cc1 | inactive
15 | Cc1cc(N2CCN(C)CC2)nc2ccc(NC(=S)N3CCOCC3)cc12 | inactive
16 | Cc1ccc(Oc2cc(NC(=O)CCCn3nc(C)c([N+](=O)[O-])c3C)cc([N+](=O)[O-])c2)cc1 | 1 µM (active)
17 | CCCOc1ccc(Cc2c(O)nc(SC)[nH]c2=O)cc1C | inactive
18 | Cc1ccc(-c2cc(C(=O)N/N=C/C=C/c3ccccc3)n[nH]2)o1 | 20 µM (active)
19 | COc1ccc(CNC(=O)CCCn2nc(C)c([N+](=O)[O-])c2C)cc1 | inactive
20 | CCC1(C)Cc2c(sc3nc(SC)[nH]c(=O)c23)CO1 (stereo unspecified) | inactive
21 | CC1(C)Cc2c(cnn2-c2cccc(F)c2)C(NC(=O)c2cc[n+]([O-])cc2)C1 (stereo unspecified) | inactive
